# Compound activity (PubChem)
# Most compounds without a hit are left out; they make up all but 4.7% or so of the library.
# TRHR ag: activates the human TRH receptor; TRHR cells, calcium flux fluo-8, FDSS agonist mode; 360,000 tested, 0.18% active; activation, % at 2 µM; also: 0% is about no effect
# Target sequence (P34981 whole entry, looked up): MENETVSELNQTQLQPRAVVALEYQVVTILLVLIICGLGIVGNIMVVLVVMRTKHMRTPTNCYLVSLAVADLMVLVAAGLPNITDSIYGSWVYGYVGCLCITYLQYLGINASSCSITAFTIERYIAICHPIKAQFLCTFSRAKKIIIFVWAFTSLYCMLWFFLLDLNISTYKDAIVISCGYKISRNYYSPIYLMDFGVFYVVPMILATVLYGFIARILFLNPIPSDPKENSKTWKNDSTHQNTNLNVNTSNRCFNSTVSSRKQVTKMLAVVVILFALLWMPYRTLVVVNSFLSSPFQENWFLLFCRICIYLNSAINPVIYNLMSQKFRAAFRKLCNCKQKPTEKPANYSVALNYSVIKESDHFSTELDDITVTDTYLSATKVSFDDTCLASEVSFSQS
#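 TRHR-expressing cells loaded with fluo-8 calcium dye; 23 nL library compound pin-transferred, kinetic FDSS fluorescence (Ex 480/Em 530) recorded about 180 s for agonist-induced calcium release, before a 10 nM TRH EC20 addition for potentiator mode.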
# D1 potentiator: potentiators of human D1 dopamine receptor; P21728; HEK293 TREx D1 cells, calcium flux, dopamine EC20 potentiation; 360,000 tested, 0.036% active; potentiation, % at 10 µM; in the data active = potentiation above about 30%; also: 0% is about no effect
# D1 antag: human D1 dopamine receptor antagonism; P21728; HEK293 TREx D1 cells, calcium flux, dopamine EC80; stronger effect = lower value; 360,000 tested, 3.2% active; activity change, negative = inhibition, % at 10 µM; in the data active = activity change below about -30%; also: % is scaled to controls: 0 for no effect and ±100 for the full control effect
#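 Cells carrying a force-coupled, tetracycline-inducible human D1 receptor report calcium flux. Each well gets a 10 s baseline, compound with 180 s monitoring, then an EC80 dopamine stimulus with a second 180 s kinetic read.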
# D1 ag: activates the human D1 dopamine receptor; activation, % at 2 µM; AID 504660; 360,000 tested, 1% active; HEK293 T-REx D1 cells, calcium flux, agonist mode; also: 0% is about no effect
#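 Inducible HEK293 T-REx D1 cells, force-coupled to calcium signalling, were plated at 4000 cells/well with tetracycline and held overnight at 30 C. After no-wash calcium dye loading, compound-evoked calcium rise over 180 s flagged agonists.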
# TRHR enhancer: TRH receptor (human) allosteric enhancement. P34981. TRHR cells, fluo-8 calcium fluorescence, EC20 TRH enhancement. enhancement, % at 2 µM. 360,000 tested, 0.66% active. AID 493056; in the data active = enhancement above about 30%; also: 0% is about no effect
#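 TRHR-expressing cells loaded with fluo-8 calcium dye were read kinetically (ex 480/em 530) during compound addition, then stimulated with an EC20 of TRH (10 nM final). Enhancement of the Gq-mediated intracellular calcium response was scored.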
# An asterisk follows results filed as active; . = no result shown; ! = a repeat was not active. Rule as the data show it, unless noted: active = activation above about 30%; inactive = the rest.
SMILES,TRHR ag,D1 potentiator,D1 antag,D1 ag,TRHR enhancer
CC(C(=O)N1CCc2ccccc21)n1cnc2c1c(=O)n(C)c(=O)n2C (stereo not given),1,2,1,1,4
COc1cccc(-c2ccc(NC(=O)C3CCCN(CCCn4nc(C)cc4C)C3)cc2)c1 (stereo not given),0,-7,-21,41*,-3
CCCCC1=NN(C(=O)c2ccco2)C(O)(C(F)(F)F)C1 (stereo not given),-1,-3,0,1,36*
CCOc1cccc(C(=O)Nc2ccc(N3CCN(S(C)(=O)=O)CC3)cc2)c1,0,-7,2,0,-5
COc1cc(C2/C(=C(\O)c3ccc4c(c3)OCCO4)C(=O)C(=O)N2Cc2ccco2)ccc1O (stereo not given),0,1,-1,5,2
Cc1ccc(Cn2c(=O)n(C)c(=O)c3sccc32)cc1,-1,-3,-24,10,-5
O=C1C[C@@H]2c3c(cccc3CN1Cc1ccc(F)cc1)C[C@@H](O)[C@H]2O,0,-4,.,0,1
Cc1ccc(N(CCC(=O)N2CCOCC2)S(=O)(=O)c2ccccc2)cc1,0,.,-55*,2,1
CC(C)(C)c1ccc(/C=C2\Oc3cc(O)ccc3C2=O)cc1,15,-3,-46*,11,-5
COc1ccc(S(=O)(=O)NCC2CCCN(Cc3ccccc3C)C2)cc1 (stereo not given),-1,-4,-30*,3,-3
Cc1ccc(NC(=O)CCNS(=O)(=O)c2cccc3nonc23)cc1Cl,-1,-8,-32*!,3,-8
COc1cccc(C(=O)NCC(=O)OCc2cc(=O)n3c(C)csc3n2)c1,0,-5,2,0,34*
COc1ccc(-c2cc(C(=O)N(C)CC(=O)Nc3cccc(F)c3)c3ccccc3n2)cc1,0,-6,-18,4,-18
COc1ccc(OCC(=O)Nc2ccc(S(=O)(=O)N3CCN(C)CC3)cc2)cc1,0,-6,-39*,8,-3
Cc1ccc(NC(=O)C(C)Sc2nc(-c3ccccc3)c(C#N)c(=O)[nH]2)c(C)c1 (stereo not given),0,1,-2,-1,0
O=C(NCc1ccc(Cl)cc1)c1cccc(NC(=O)c2ccccc2)c1,0,-5,-34*,3,-9
Cc1c(C)c2c(cc(C)c3c(-c4ccc(Br)cc4)coc32)oc1=O,0,0,-14,2,3
COCCN(C(=O)c1cccc(-n2cnnn2)c1)c1c(N)n(CC(C)C)c(=O)[nH]c1=O,1,-6,-40*,-1,-10
COc1ccc(-c2noc(C3CCCN(C(=O)c4ccccc4)C3)n2)cc1 (stereo not given),0,-3,-39*,6,5
CC[C@H](C)[C@@H]1NC(=O)c2cc([N+](=O)[O-])cc(I)c2NCC[C@@H](C(N)=O)NC(=O)[C@H](CCCN=C(N)N)NC1=O,0,-2,11,-3,6
CSCCC(NC(=O)COc1ccccc1)C(=O)N1CCN(c2ccccc2O)CC1 (stereo not given),3,-6,7,-2,-6
Cc1cc2ccccc2n1CCNC(=O)c1ccc(S(=O)(=O)N2CCCCC2)cc1,0,3,28,61*,-1
O=C(NCCCN1CCOCC1)c1cccc(S(=O)(=O)N2CCN(c3ccccc3)CC2)c1,0,1,-1,2,9
Cc1ccc(-n2nc(-c3ccc(OC(F)(F)F)cc3)cc2N)cc1C,-1,-4,-32*,3,-7
COc1ccc(C(=O)Nc2nc3n(n2)C(c2ccc(Cl)cc2)C=C(c2ccccc2)N3)cc1OC (stereo not given),30*,-1,-2,39*,7
SMILES,TRHR ag,D1 potentiator,D1 antag,D1 ag,TRHR enhancer
CCOC(=O)CN(C(=O)CSc1nnc(C)n1-c1ccccc1)c1cccc([N+](=O)[O-])c1,-1,-3,-5,1,5
O=C(CC1(CC2=NS(=O)(=O)c3ccccc3N2)CCCC1)NCCc1ccccc1,-1,0,-2,7,-7
CCN1C(=O)C(CC(=O)Nc2ccc(OC)cc2)N(Cc2ccc(OC)c(OC)c2)C1=S (stereo not given),0,2,6,1,1
O=C1c2cccc3c([N+](=O)[O-])ccc(c23)C(=O)N1O,0,3,-8,3,-3
CN1CCc2c(sc3c2C(=O)NC(c2ccc(OC(=O)c4ccc(Cl)cc4)cc2)N3)C1 (stereo not given),71*,1,0,145*,1
CC(=O)c1c(C)[nH]c(C(=O)CN2C(=O)NC(C)(c3ccc(C)cc3)C2=O)c1C (stereo not given),5,-6,9,33*,5
COc1cccc2c1OCC(CN1CCN(CCC(C)C)C(CCO)C1)=C2 (stereo not given),2,6,-30*,3,1
